# Assay outcomes: PubChem BioAssay, University of Kansas High Throughput Screening Laboratory
# mHTT CaM bind: mutant huntingtin-calmodulin interaction inhibitors – biochemical, AlphaScreen, primary screen; inhibition, % at 15 µM; P42858; AID 1671202, 2021; 190,000 compounds, 3.6% hits; AlphaScreen His-mHTT/GST-CaM binding, luminescence
# Pf apPOL block: Pf-apPOL inhibitors, biochemical, fluorescence | AID 1794808, 2022 | 210,000 compounds, 0.25% hits | Plasmodium falciparum apicoplast DNA polymerase (apPOL) | Recombinant Pf-apPOL, molecular beacon fluorescence, 1.5 h | inhibition, % at 10 µM
# Numbers stand for hits; n = inactive; x = no result given. The full list was thinned out, with hits kept by preference. Cut-off read from the data, not from the text of the source: active = inhibition above about 50%; inactive = the rest.
SMILES,mHTT CaM bind,Pf apPOL block
COc1cc(/C=C2/C(=O)N(c3ccccc3)N=C2C)c([N+](=O)[O-])cc1OC,n,n
Cc1ccccc1-n1nc2c(c1NC(=O)c1ccc(Cl)cc1)CSC2,71,n
CCCCCCCCCn1cc[n+](CCCCCCCCC)c1C,100,x
CCc1cccc(NC(=O)Cc2cn3cc(F)ccc3n2)c1,n,n
O=C(c1cn(-c2cccc(F)c2)nn1)N1CCN(Cc2ccccc2)CC1,n,n
CCCC(CCC)C(=O)Nc1ccc(-c2nnc(-c3ccco3)o2)cc1,n,n
CCN(CC)S(=O)(=O)c1ccc(-c2csc(C)n2)s1,x,n
CCOCCCNC(=O)c1cccc(C2CCCN(C(=O)c3ccc(OC)cc3)C2)c1 (centres undefined),n,n
CCCC(CCC)C(=O)N1CCc2c(c(C(=O)NCc3ccc(F)cc3)nn2C)C1,77,n
COc1ccccc1-c1nc(SCC(=O)Nc2cccc(C(F)(F)F)c2)n[nH]1,n,n
O=C(Nc1nnc(C2CC(=O)N(c3ccccc3)C2)o1)c1cccc(Cl)c1 (centres undefined),61,n
CCC(=O)NC(c1ccco1)c1ccc2cccnc2c1O (centres undefined),100,n
O=c1[nH]c2ccc(N=Cc3ccc4c(c3)OCO4)cc2[nH]1,n,x
CCN1CCN(C(=O)CCCc2ccccc2)CC1,n,n
COc1cccc(CNC(=O)c2cc3c(n2C)CCN(Cc2ccc(F)cc2)C3)c1OC,n,n
S=c1[nH]nc(-c2cccs2)n1/N=C/c1ccco1,n,x
CC(=NNc1ccccc1)c1cc2cc(Br)ccc2oc1=O,x,n
COc1ccc([C@H]2C[C@@H](n3cc(-c4ccc(F)cc4)nn3)[C@H](O)CN2CC2CCCCC2)cc1,n,n
COc1cc(/C=C2\C(=O)ON=C2C)cc(Cl)c1OCc1cccc(F)c1,86.0,n
CC1CCN(C(=O)c2ccc(-c3nc(-c4cccc(F)c4)no3)cc2)CC1,n,n
COc1ccc(OCCNc2ccc(C(F)(F)F)cc2[N+](=O)[O-])cc1,n,n
O=C(Nc1c2c(nn1-c1cccc(Cl)c1)CS(=O)(=O)C2)c1ccc(Br)o1,n,n
CCN(CC)c1ccc(/C=C2/C(=O)N(c3ccc(C)c(C)c3)N=C2C)cc1,86,n
COc1ccc2[nH]cc(CCNC(=O)c3ccc(Cl)cc3)c2c1,n,n
CCCCN(CCCC)S(=O)(=O)c1ccc(C(=O)Nc2nnc(C)o2)cc1,58,n
SMILES,mHTT CaM bind,Pf apPOL block
COc1ccc(CNC(=O)CN(C)S(=O)(=O)c2ccc3[nH]c4c(c3c2)CCCC4)cc1,n,n
CCn1cc(Cl)c(C(=O)N2CCc3c(nc4cc[nH]n4c3=O)C2)n1,n,n
CCN(Cc1ccccc1)S(=O)(=O)c1ccc(C(=O)Nc2nnc(C3CC3)o2)cc1,72,n
Cc1ccc2c(c1)-c1c(ssc1=S)C(C)(C)N2,52.5,x
O=C(/C=C1\Sc2ccccc2N(Cc2ccccc2F)C1=O)NCc1ccc2c(c1)OCO2,n,n
O=C(CSc1nnc(-c2ccco2)n1-c1ccccc1)Nc1ccccc1,n,n
O=C(NCc1ccco1)Nc1ccc2snnc2c1,n,n
COc1cc(NC(=O)N2CCOc3ccc(C)cc32)cc(OC)c1OC,n,n
O=C(c1ccccc1)N1CCCC(c2ccnc(Nc3cccc(F)c3)n2)C1 (centres undefined),72,n
O=C(O)COc1ccccc1C1OC2CCCCC2C2=CCCCC21 (centres undefined),50,n
NNC(=O)c1nc[nH]c1C(=O)Nc1ccccc1,81,n
O=C(C1CCC1)N1CCC(c2cnn(-c3ccccc3)c2)CC1,n,n
O=C1N=C(c2ccccc2)S/C1=C/c1ccc2c(c1)OCO2,n,n
O=C1OCCN1C(=O)[C@H]1[C@H](c2ccc([N+](=O)[O-])cc2)C(c2ccccc2)=NN1c1ccccc1,n,n
COc1cccc(CNC(=O)C2CCCN(c3cn[nH]c(=O)c3)C2)c1 (centres undefined),n,n
CN(C)c1nc2cc(C(=O)NCC3CC3)sc2n1-c1ccccc1,n,n
Cc1ccc(NC(=O)Cn2ccc3c(=O)[nH]ccc32)c(C)c1,n,n
Cc1ccc(/C=c2\sc3nc(=O)c(Cc4ccccc4)nn3c2=O)cc1,n,n
Cc1ccsc1C(=O)N1CCc2nc(-c3ccc(F)cc3)ncc2C1,n,n
Cc1ccc(C(=O)N2CCC(c3nc(-c4ccncc4)n[nH]3)CC2)s1,n,n
O=[N+]([O-])c1ccc(C2Nc3c(O)cc(Cl)c([N+](=O)[O-])c3C3C=CCC32)cc1 (centres undefined),92,n
Cc1ccc(-c2nc(C(=O)NCCc3ccc(Cl)cc3)cs2)n1C,n,n
FC(F)(F)Oc1ccc(Nc2ncnc3ccccc23)cc1,n,n
COc1ccc(C(=O)/C=C2/NC(=O)CS2)cc1,n,77
